Source: PubChem BioAssay
Records with an inconclusive call do not appear. Active and inactive are the calls of the source. Rule as the data show it, unless noted: active = inhibition above about 30%; inactive = the rest.

Legend:
[1] = reducers of endogenous Her2 protein level, primary screen, SKBR3 breast tumor cells, AlphaScreen, ATP viability (AID 461;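 active = Her2 level under about 52% in both replicate screens, with viability over 70% of control, limit read from the data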;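 as to Her2 level: lower value means less Her2 protein in the cells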;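 as to viability: percent of carrier control wells set as 100% viability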); details: 18-24 h, measured here: SKBR3 viability, ATP luminescence, at 10 µM
[2] = target: Receptor tyrosine-protein kinase erbB-2 (Homo sapiens) (UniProt P04626); assay: as above; details: 18-24 h, at 10 µM, stronger effect = lower value
[3] = SK-BR-3 cell growth inhibitors, pilot screen, 24 h, human (AID 572;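 active = viability at or below 10% of carrier control in both of two separate runs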;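 also: compound exposure lasted between 18 and 24 h rather than exactly 24 h; 100% = carrier-treated control wells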); details: SK-BR-3 viability, CellTiter-Glo luminescence, at 10 µM, stronger effect = lower value
[4] = HUVEC growth inhibition – cell-based, human, primary screen (AID 575;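 active = viability at or below 30% in both replicate assays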;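 also: 100% = median of untreated cell wells with 0.1% DMSO on each plate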); details: HUVEC proliferation, CellTiter-Glo luminescence, 72 h; at 10 µM; stronger effect = lower value
[5] = growth inhibitors of H69AR lung tumor, primary screen, human, duplicate replicates (AID 580;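 active = viability at or under a set limit in both replicates, limit being median viability minus 3 SD, cut at about 48% in these data, passing the limit was not always enough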;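 also: 100% = mean luminescence of untreated wells and 0% = no signal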); details: H69AR lung tumor cells viability, ATP luminescence, 72 h; at 10 µM; stronger effect = lower value
[6] = reversal of MRP1-mediated doxorubicin resistance, pilot screen, H69AR cells, doxorubicin co-treatment (AID 601;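 active = viability loss from added drug above about 55%, and viability with drug at most 40%, in both replicates, limit read from the data, passing the limit was not always enough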); details: CellTiter-Glo, 72 h, at 10 µM; for differential viability (reversal): stronger effect = higher value
[7] = 384-well plate pilot, post-Golgi transport modulator project, inhibition of yeast transport mutant growth (AID 636; in the data active = inhibition above about 31%); details: absorbance 615 nm, about 18 h, stronger effect = higher value
[8] = growth suppression of yeast trafficking mutant, preliminary HTS, modulators of trafficking downstream of Golgi apparatus project, 1536-format plate, OD 615 nm (AID 637); details: yeast transport mutant growth, absorbance 615 nm, 18 h; stronger effect = higher value
[9] = OD615 S. cerevisiae growth inhibition, permissive medium, pilot counter-assay, permissive growth control for S. cerevisiae lifespan shortening project (AID 705;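 active = growth inhibition above 25% in both replicates, a cutoff set 3 SD above the mean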); details: OD615, 24 h, at 10 µM, stronger effect = higher value
[10] = Restrictive medium S. cerevisiae growth inhibition, OD615, pilot screen of yeast lifespan reduction project, restrictive growth control (AID 706;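 active = growth inhibition above a set limit, 3 SD over mean compound inhibition, in both replicates, cut at about 43% in these data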;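 also: modified DeaD lifespan yeast strain shifted to restrictive glucose medium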); details: OD615, 48 h, at 10 µM, stronger effect = higher value
[11] = viability gain of MRP-1-high H69AR cells under doxorubicin, pilot screen, MRP-1 activator project, CellTiter-Glo, duplicate (AID 807;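 active = viability increase at or above a cutoff of the median across tested compounds plus 3 SD, cut at about 8.5% in these data, passing the limit was not always enough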;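 also: compound pretreatment 18-22 h then 72 h combined with doxorubicin; 0% = doxorubicin alone and 100% = vehicle without doxorubicin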); details: H69AR viability with doxorubicin, CellTiter-Glo luminescence; at 10 µM; stronger effect = higher value
[12] = growth suppression of beta-catenin knockout HCT116, pilot screen, human colon tumor cells (AID 823;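 active = cell viability at or below a set limit in both duplicate runs, the limit being the all-compound median minus 4 SD, cut at about 23% in these data, passing the limit was not always enough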;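 also: 0% = wells killed by 20 µM Hyamine and 100% = untreated DMSO cell wells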); details: CellTiter-Glo, 60 h, at 10 µM, stronger effect = lower value
[13] = growth suppression of PTEN-deleted HCT116, pilot screen, cell-based, HCT116 clonal line, CellTiter-Glo (AID 824;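 active = viability at or below 27.92% in each of two runs, the all-compound median minus 4 SD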;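 also: 0% = 20 µM Hyamine control and 100% = vehicle cell control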); details: 60 h, at 10 µM, stronger effect = lower value
[14] = inhibitors of the yeast RAM network, pilot screen, dse1pr::URA3 reporter, 5-FOA selection (AID 869;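 active = inhibition over a set limit, the all-compound mean plus 3 SD, in both replicate runs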;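 also: 0% = DMSO wells with no growth and 100% = 10 µM 1-NA-PP1 with full growth; RAM network block rescues cells from 5-FOA so hits raise OD615 growth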); details: S. cerevisiae dse1pr::URA3 5-FOA growth, OD615, 2 d; at 10 µM; stronger effect = higher value; strain carries analog-sensitive mutant Cbk1 kinase
[15] = RAM signaling pathway blockade in yeast – S. cerevisiae, Pdr1DBD-CYC8 efflux-inhibited sensitized strain, primary screen (AID 1298;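 active = RAM network inhibition above 8.4% in each of two replicates, 3 SD over the compound average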;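 also: 0% = DMSO untreated cells without growth and 100% = 10 µM 1-NA-PP1 full growth; higher means more yeast growth rescued from 5-FOA killing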); details: S. cerevisiae cbk1-as DSE1-URA3 strain, 5-FOA growth OD615, 2 d; at 50 µM; stronger effect = higher value
[16] = H69AR cells + 2 uM doxorubicin, measured here: viability with 2 uM doxorubicin, stronger effect = lower value
[17] = H69AR cells, compound alone cytotoxicity

Chain of Receptor tyrosine-protein kinase erbB-2 (Homo sapiens) (P04626 whole entry, looked up): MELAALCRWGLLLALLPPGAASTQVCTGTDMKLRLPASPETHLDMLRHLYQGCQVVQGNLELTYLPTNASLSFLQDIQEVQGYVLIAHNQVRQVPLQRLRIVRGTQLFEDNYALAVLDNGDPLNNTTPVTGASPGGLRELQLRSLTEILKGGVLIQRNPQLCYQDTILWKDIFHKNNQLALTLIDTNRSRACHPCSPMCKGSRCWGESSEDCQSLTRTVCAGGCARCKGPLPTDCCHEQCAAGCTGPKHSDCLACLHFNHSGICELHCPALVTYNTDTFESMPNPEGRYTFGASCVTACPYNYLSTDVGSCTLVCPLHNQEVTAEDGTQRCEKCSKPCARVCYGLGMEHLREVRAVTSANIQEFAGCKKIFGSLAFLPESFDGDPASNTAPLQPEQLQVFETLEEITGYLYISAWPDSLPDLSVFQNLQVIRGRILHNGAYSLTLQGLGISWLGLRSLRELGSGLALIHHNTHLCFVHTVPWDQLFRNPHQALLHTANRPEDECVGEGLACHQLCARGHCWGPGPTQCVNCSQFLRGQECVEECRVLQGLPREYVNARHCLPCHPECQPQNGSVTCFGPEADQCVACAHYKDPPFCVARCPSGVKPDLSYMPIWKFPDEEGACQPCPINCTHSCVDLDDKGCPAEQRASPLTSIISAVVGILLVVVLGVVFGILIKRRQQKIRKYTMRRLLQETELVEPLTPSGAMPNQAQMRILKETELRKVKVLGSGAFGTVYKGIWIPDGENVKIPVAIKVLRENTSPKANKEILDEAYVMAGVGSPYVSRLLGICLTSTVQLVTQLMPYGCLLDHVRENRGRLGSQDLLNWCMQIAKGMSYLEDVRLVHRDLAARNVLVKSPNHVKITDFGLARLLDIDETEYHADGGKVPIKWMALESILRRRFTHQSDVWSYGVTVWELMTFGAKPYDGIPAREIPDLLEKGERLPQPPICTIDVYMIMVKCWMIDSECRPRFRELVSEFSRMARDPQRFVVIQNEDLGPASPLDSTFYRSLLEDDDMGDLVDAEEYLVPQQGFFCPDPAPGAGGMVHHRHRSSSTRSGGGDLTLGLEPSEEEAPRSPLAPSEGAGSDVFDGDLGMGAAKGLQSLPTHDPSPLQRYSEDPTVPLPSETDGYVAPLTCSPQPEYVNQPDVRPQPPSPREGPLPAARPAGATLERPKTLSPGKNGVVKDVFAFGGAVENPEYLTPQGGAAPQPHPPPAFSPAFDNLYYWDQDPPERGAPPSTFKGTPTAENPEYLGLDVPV

Row | Structure (SMILES) | viability [1] | Her2 level [2] | viability [3] | viability [4] | viability [5] | differential viability (reversal) ([6]; H69AR cells + 2 uM doxorubicin) | viability [6, 16] | viability [6, 17] | inhibition [7] | inhibition [8] | growth inhibition [9] | growth inhibition [10] | viability increase [11] | viability [12] | viability [13] | inhibition [14] | RAM network inhibition [15]
1 | N#CCCN(Cc1cccnc1)C(=O)Nc1ccc(Cl)c(Cl)c1 | 118% | 94% (inactive) | 118% (inactive) | 94.6% (inactive) | 91.2% (inactive) | 9.8% (inactive) | 81.4% | 91.2% | 0.13% (inactive) | 3.28% (inactive) | -13.1% (inactive) | -14.9% (inactive) | 0.83% (inactive) | 95.3% (inactive) | 102% (inactive) | 0.065% (inactive) | 4.53% (inactive)
2 | CCN(CC)CCCNC(=O)c1cn(C)c2ccc(S(=O)(=O)N(C)C)cc2c1=O | 98.5% | 116% (inactive) | 98.5% (inactive) | 99.2% (inactive) | 99.4% (inactive) | 2.72% (inactive) | 96.7% | 99.4% | -0.26% (inactive) | 1.5% (inactive) | -1.33% (inactive) | 8.49% (inactive) | -0.44% (inactive) | 101% (inactive) | 98.5% (inactive) | 2.21% (inactive) | 1.85% (inactive)
3 | O=C(CCN1C(=O)c2ccccc2C1=O)Nc1ccc(F)cc1 | 108% | 76% (inactive) | 108% (inactive) | 116% (inactive) | 104% (inactive) | 12.9% (inactive) | 90.6% | 104% | -1.95% (inactive) | -7% (inactive) | -8.49% (inactive) | -11.6% (inactive) | 3.01% (inactive) | 107% (inactive) | 110% (inactive) | 1.6% (inactive) | -0.26% (inactive)
4 | CCOC(=O)N1CCN(C(=O)c2c(-c3ccccc3)noc2C)CC1 | 78% | 104% (inactive) | 78% (inactive) | 96.6% (inactive) | 95.2% (inactive) | 5.67% (inactive) | 89.5% | 95.2% | -6.67% (inactive) | -2.5% (inactive) | -9.5% (inactive) | -0.595% (inactive) | -2.25% (inactive) | 104% (inactive) | 87.6% (inactive) | 3% (inactive) | 4.25% (inactive)
5 | CCOC(=O)Nc1ccc2c(c1)N(C(=O)OCCN(C)C)c1ccccc1CC2 | 94.5% | 100% (inactive) | 94.5% (inactive) | 77.5% (inactive) | 90.2% (inactive) | 12.4% (inactive) | 77.7% | 90.2% | -7.07% (inactive) | -9.02% (inactive) | -10.3% (inactive) | -0.265% (inactive) | -4.23% (inactive) | 73.5% (inactive) | 78.8% (inactive) | 1.89% (inactive) | 2.2% (inactive)
6 | COc1ccc(C2C(C(=O)N3CCC(C)CC3)c3ccccc3C(=O)N2C)cc1 (stereo not given) | 109% | 112% (inactive) | 109% (inactive) | 108% (inactive) | 94.9% (inactive) | -1.18% (inactive) | 96.1% | 94.9% | 1.23% (inactive) | 9.84% (inactive) | -17% (inactive) | -12% (inactive) | -2.5% (inactive) | 83.3% (inactive) | 82.9% (inactive) | 2.41% (inactive) | 7.41% (inactive)
7 | COc1ccc(NC(=O)CSc2nnc(-c3ccccc3)n2N)cc1 | 97.5% | 87.5% (inactive) | 97.5% (inactive) | 94.7% (inactive) | 93.6% (inactive) | 17.2% (inactive) | 76.4% | 93.6% | -7.87% (inactive) | -0.16% (inactive) | 0.265% (inactive) | 3.57% (inactive) | 0.58% (inactive) | 101% (inactive) | 108% (inactive) | 1.12% (inactive) | 3.84% (inactive)
8 | COc1ccc(S(=O)(=O)N(C)C2CCN(C)CC2)cc1 | 108% | 98% (inactive) | 108% (inactive) | 93.2% (inactive) | 93.4% (inactive) | 11.1% (inactive) | 82.3% | 93.4% | -4.8% (inactive) | -2% (inactive) | -6.05% (inactive) | -10.2% (inactive) | -3.82% (inactive) | 100% (inactive) | 96.9% (inactive) | 0.835% (inactive) | 5.99% (inactive)
9 | Cc1ccccc1Cn1ccc(NC(=O)c2onc(C)c2Cl)n1 | 107% | 106% (inactive) | 107% (inactive) | 93.6% (inactive) | 100% (inactive) | 16.8% (inactive) | 83.6% | 100% | -4% (inactive) | -4.17% (inactive) | -7.95% (inactive) | 2.75% (inactive) | 4.68% (inactive) | 103% (inactive) | 91.2% (inactive) | 1.72% (inactive) | 4.82% (inactive)
10 | CCOc1ccc(OCCCCN(C)C)cc1 | 89% | 92.5% (inactive) | 89% (inactive) | 87.2% (inactive) | 88.5% (inactive) | 1.8% (inactive) | 86.7% | 88.5% | -0.64% (inactive) | 1.5% (inactive) | -10% (inactive) | 3.69% (inactive) | -0.48% (inactive) | 96.8% (inactive) | 93.5% (inactive) | 3.26% (inactive) | 6.13% (inactive)
